Compound activity (PubChem)
Tau fibril ThT: qHTS for Inhibitors of Tau Fibril Formation, Thioflavin T Binding. Microtubule-associated protein tau (Homo sapiens), P10636. recombinant tau K18 P301L, heparin-induced fibrillization, ThT fluorescence. Potency, µM (top dose mostly 57.4 µM), hits mostly inhibitors. hit rate 2.1% among 270,000; further: nearly all actives have a fitted effect of over 55% in size
Target sequence (P10636 561-689 P618L limits assumed): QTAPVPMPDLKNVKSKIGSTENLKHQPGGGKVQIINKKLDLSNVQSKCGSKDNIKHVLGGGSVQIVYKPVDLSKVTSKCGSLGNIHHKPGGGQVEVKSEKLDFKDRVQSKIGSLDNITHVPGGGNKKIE
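Heparin-induced fibrillization of the P301L-mutant K18 repeat-domain fragment of human tau was followed by ThT binding in quantitative high-throughput format.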
Tau fibril FP: qHTS for Inhibitors of Tau Fibril Formation, Fluorescence Polarization. Microtubule-associated protein tau (Homo sapiens), P10636. K18 P301L tau heparin fibrillization, Alexa594 FP, 6 h. Potency, µM (doses to about 57.7 µM), usual class: inhibitors. hit rate 0.39% among 280,000. AID 1468, 2008; further: nearly all actives have a fitted effect of over 55% in size
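K18 P301L tau (15 uM unlabeled/0.24 uM Alexa 594-labeled, final) + compound + heparin 20 uM final; 100 mM NaOAc pH 7; 6 hr 37 C; ThT 30 uM final added, 1 hr RT; FP ex 555/em 632 nm.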
FBPA coupling cs: qHTS Assay for Inhibitors of Fructose-1,6-bisphosphate Aldolase from Giardia Lamblia: Coupling assay counterscreen | coupling enzyme system counterscreen, AmpLite Red fluorescence | activity change, negative = inhibition, % at 58.2 µM, hits read low | hit rate 0.67% among 290,000 | AID 2472, 2010; in the data active means activity change below about -30%
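Compounds tested against the coupling enzymes alone at 57.5 uM final; readout was AmpLite Red fluorescence (525/598 nm) after 20 min at RT.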
USP1-UAF1 inh: Inhibitors of USP1/UAF1: Primary Screen; recombinant USP1/UAF1, Ub-Rhodamine cleavage fluorescence; hit rate 0.23% among 390,000; Ubiquitin carboxyl-terminal hydrolase 1 (Homo sapiens), O94782; Potency, µM (series often up to 57.1 µM), usual class: inhibitors; further: nearly all actives have a fitted effect of over 60% in size
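In this screen, compounds sit with the deubiquitinase complex (1nM) for 15 min at room temperature before Ub-Rho is added at 150nM final. Fluorescence rise is then followed for 6 reads every 60 seconds.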
Tau fluor counter: Counterscreen qHTS for Inhibitors of Tau Fibril Formation, Fluorescence Polarization. tau K18 P301L (four-repeat tau fragment) Alexa594 fluorescence, heparin fibrillization. Potency, µM (doses to about 57.7 µM). AID 1463, 2008. hit rate 0.93% among 280,000; further: nearly all actives have a fitted effect of over 55% in size
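Human K18 P301L tau (15 uM unlabeled plus 0.24 uM Alexa 594-labeled, final) in 100 mM sodium acetate pH 7 was mixed with compound and 20 uM heparin and incubated 6 hr at 37 C.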
Numbers stand for hits; [ ] = dose if it differs, or a comment. Only some compounds are listed: those with a hit (about 2.3% of all), similar ones and a draw of the others. Unless noted, the call rests on the fitted dose curve; in most records, active means well fitted curve in the direction sought with a large enough effect; inconclusive means small, poorly fitted or top-dose-only effect, or another doubt; inactive means no such curve, though single readings can be large; an effect the other way counts as inactive or inconclusive.

`N#Cc1nc(NCCO)nc(Nc2ccccc2)n1` gave FBPA coupling cs inactive.
`COc1ccccc1NS(=O)(=O)c1cc(NC(=O)c2[nH]c(C)c(C(C)=O)c2C)ccc1N1CCOCC1` gave Tau fibril ThT inactive, Tau fibril FP inconclusive, FBPA coupling cs inactive, USP1-UAF1 inh inactive and Tau fluor counter 13µM[quencher].
For C/C=C\C=C/C(=O)Nc1cccc(C2=NOC3(C2)C[C@@H](C(N)=O)N(C(=O)/C=C/C=C\C)C3)c1 (some centres not stated) the results were Tau fibril ThT 25µM, Tau fibril FP inconclusive, FBPA coupling cs inactive, USP1-UAF1 inh inconclusive and Tau fluor counter inactive.
CCN(CC)CCSc1nnc2c3cc(F)ccc3n(CC)c2n1 was read as Tau fibril ThT inactive, Tau fibril FP inactive, USP1-UAF1 inh inactive and Tau fluor counter inactive.
COc1ccc(CNC(=O)c2cc3cccc4c3n2CC(C)S4)cc1 (configuration not stated) was read as Tau fibril ThT inactive, Tau fibril FP inactive, USP1-UAF1 inh inactive and Tau fluor counter inconclusive.
Screening O=C(CCCCn1c(=O)c2ccccc2n(Cc2cccc(F)c2)c1=O)NCCc1ccccc1 returned Tau fibril ThT inactive, Tau fibril FP inactive, USP1-UAF1 inh inactive and Tau fluor counter inactive.
COCCCCCCCCCCCC(=O)O was read as Tau fibril ThT inactive, Tau fibril FP inactive, FBPA coupling cs inactive and Tau fluor counter inactive.
O=C(NCCCN1CCOCC1)c1sc2cc([N+](=O)[O-])ccc2c1Cl was read as Tau fibril ThT 28µM, Tau fibril FP inconclusive, FBPA coupling cs -60, USP1-UAF1 inh inactive and Tau fluor counter inactive.
Screening O=C(O)C1CCC(NSc2ccccc2[N+](=O)[O-])CC1 (configuration not stated) returned Tau fibril ThT 16µM, Tau fibril FP 18µM, FBPA coupling cs inactive, USP1-UAF1 inh inactive and Tau fluor counter inactive.
`COc1cc(/C=N/NC(=O)CCn2c3ccccc3c3ccccc32)ccc1O` gave Tau fibril ThT inconclusive, Tau fibril FP inactive, FBPA coupling cs inactive, USP1-UAF1 inh inactive and Tau fluor counter 25µM[quencher].
Screening CCN(CC)c1cc(C)c2cc(NC(=O)/C=C/c3ccc(C)cc3)ccc2n1 returned Tau fibril ThT inconclusive, Tau fibril FP inactive, USP1-UAF1 inh inactive and Tau fluor counter 16µM[quencher].
`O=C(C[n+]1ccc(C(=O)N/N=C/c2ccc(O)cc2)cc1)c1ccccc1` gave Tau fibril ThT 8.9µM, Tau fibril FP inactive, FBPA coupling cs inactive, USP1-UAF1 inh inactive and Tau fluor counter inconclusive.
For CC1=NN(c2nc(-c3ccc(F)cc3)cs2)C(=O)C1 the results were Tau fibril ThT inconclusive, Tau fibril FP inactive, FBPA coupling cs inactive, USP1-UAF1 inh inactive and Tau fluor counter inactive.
Screening Cn1c(SCCC#N)nnc1-c1ccc(F)cc1 returned Tau fibril ThT inactive, Tau fibril FP inactive, FBPA coupling cs inactive and Tau fluor counter inactive.
O=C1CC(Nc2ccc(N3CCOCC3)cc2)C(=O)N1CCc1ccccc1 (configuration not stated) was read as Tau fibril ThT inconclusive, Tau fibril FP inactive, FBPA coupling cs inactive, USP1-UAF1 inh inactive and Tau fluor counter inactive.
For C#CCOc1ccc(C2C(C(=O)OC)=C(C)NC3=C2C(=O)c2ccccc23)cc1OCC (configuration not stated) the results were Tau fibril ThT inconclusive, Tau fibril FP inactive, USP1-UAF1 inh inactive and Tau fluor counter 11µM[quencher].
Screening O=C1N=C(N2CCOCC2)S/C1=C/c1cc2c(cc1[N+](=O)[O-])OCO2 returned Tau fibril ThT 18µM, Tau fibril FP inconclusive, FBPA coupling cs inactive, USP1-UAF1 inh inactive and Tau fluor counter inconclusive.
Screening COc1ccccc1NS(=O)(=O)c1cc(NC(C)=O)ccc1N1CCCCC1 returned Tau fibril ThT inactive, Tau fibril FP inactive, FBPA coupling cs inactive, USP1-UAF1 inh inactive and Tau fluor counter inconclusive.
`COc1ccc(C(=O)Nc2nnc(SCc3cc(=O)c4cccc(F)c4[nH]3)s2)cc1` gave Tau fibril ThT inactive, Tau fibril FP inactive, USP1-UAF1 inh inactive and Tau fluor counter inactive.
`CCOC(=O)/C(C#N)=C\c1ccc(N2CCN(C/C=C/c3ccccc3)CC2)cc1` gave Tau fibril ThT inconclusive, Tau fibril FP inactive, FBPA coupling cs inactive, USP1-UAF1 inh 28.2µM and Tau fluor counter inactive.
For CCOc1ccc(/C=C/C(=O)Nc2ccc3nc(N(CC)CC)cc(C)c3c2)cc1OC the results were Tau fibril ThT 7.1µM, Tau fibril FP inconclusive, USP1-UAF1 inh inactive and Tau fluor counter inconclusive.
Screening COc1ccc(N=Cc2[nH]c3ccccc3c2O)cc1 returned Tau fibril ThT 18µM, Tau fibril FP inconclusive, FBPA coupling cs -38, USP1-UAF1 inh inconclusive and Tau fluor counter inactive.
Screening CN(C)c1ccc(/C=C/C(=O)c2ccc3c(c2)OCO3)cc1 returned USP1-UAF1 inh 25.1µM.
For O=C(/C=C/c1ccncc1)c1ccc2c(c1)OCCO2 the results were Tau fibril ThT inconclusive, Tau fibril FP inactive, FBPA coupling cs inactive, USP1-UAF1 inh inactive and Tau fluor counter inactive.
O=c1cc(N2CCc3ccccc32)[nH]c(=O)n1-c1ccc(Br)cc1 was read as Tau fibril ThT 28µM, Tau fibril FP inconclusive, FBPA coupling cs inactive, USP1-UAF1 inh inactive and Tau fluor counter inactive.
`COCC1=C2c3ccccc3[C@H](C[N+](=O)[O-])C(C(=O)OC)(C(=O)OC)CC2C2C(=O)N(c3ccccc3)C(=O)C2C1` (some centres not stated) gave Tau fibril ThT inactive, Tau fibril FP inactive, FBPA coupling cs inactive and Tau fluor counter inactive.
`Cc1ccc(C)c(N2C(=N)S/C(=C\c3ccc(-c4ccccc4C(=O)O)o3)C2=O)c1` gave Tau fibril ThT inconclusive, Tau fibril FP inactive, FBPA coupling cs inactive, USP1-UAF1 inh inactive and Tau fluor counter inactive.
`CCN1CC=C2C(C#N)=C(N)C(C#N)(C#N)[C@H](c3cccc(OC)c3OC)[C@H]2C1` gave Tau fibril ThT inconclusive, Tau fibril FP inconclusive, FBPA coupling cs inactive, USP1-UAF1 inh 31.6µM and Tau fluor counter inactive.
Screening O=C(Nc1nc2c(F)cc(F)cc2s1)c1ccc(S(=O)(=O)N2CCc3ccccc32)cc1 returned Tau fibril ThT inactive, Tau fibril FP 14µM, USP1-UAF1 inh inactive and Tau fluor counter inactive.
CCCCCOc1ccc(/C=c2\sc3nc(=O)c(-c4ccccc4)nn3c2=O)cc1OC was read as Tau fibril ThT inconclusive, Tau fibril FP inactive, FBPA coupling cs inactive, USP1-UAF1 inh inactive and Tau fluor counter inactive.
For O=C1NC(=O)C(Cc2ccc(OCCN3COc4ccccc4C3=O)cc2)S1 (configuration not stated) the results were FBPA coupling cs inactive.
